Inhibition data for 39 compounds are collected here from PubChem BioAssay.

Molecules are shown by their SMILES.

Test [1] addresses PEG-3 (UniProt Q6IN02). The experiment in a line: inhibition of PEG-3 promoter-driven reporter – cell-based, HeLa, luciferase, CREF/GAPDH counter-screen panel, dose response (AID 624167). The conditions noted are these: CREF/GAPDH counter-screens; HeLa PEG-Prom luciferase reporter, overnight, run 1, dose range 1, at 100 µM (top of the series) unless noted. On the technique in general: The purpose of a counterscreen is to sort out artefacts and off-target activity.

Test [2] concerns the target PEG-3 (UniProt Q6IN02). Described as above. The conditions noted are these: CREF/GAPDH counter-screens; HeLa PEG-Prom luciferase reporter, overnight, run 2, dose range 1, at 100 µM (top of the series) unless noted.

PEG-3, sequence (Q6IN02 whole entry, looked up): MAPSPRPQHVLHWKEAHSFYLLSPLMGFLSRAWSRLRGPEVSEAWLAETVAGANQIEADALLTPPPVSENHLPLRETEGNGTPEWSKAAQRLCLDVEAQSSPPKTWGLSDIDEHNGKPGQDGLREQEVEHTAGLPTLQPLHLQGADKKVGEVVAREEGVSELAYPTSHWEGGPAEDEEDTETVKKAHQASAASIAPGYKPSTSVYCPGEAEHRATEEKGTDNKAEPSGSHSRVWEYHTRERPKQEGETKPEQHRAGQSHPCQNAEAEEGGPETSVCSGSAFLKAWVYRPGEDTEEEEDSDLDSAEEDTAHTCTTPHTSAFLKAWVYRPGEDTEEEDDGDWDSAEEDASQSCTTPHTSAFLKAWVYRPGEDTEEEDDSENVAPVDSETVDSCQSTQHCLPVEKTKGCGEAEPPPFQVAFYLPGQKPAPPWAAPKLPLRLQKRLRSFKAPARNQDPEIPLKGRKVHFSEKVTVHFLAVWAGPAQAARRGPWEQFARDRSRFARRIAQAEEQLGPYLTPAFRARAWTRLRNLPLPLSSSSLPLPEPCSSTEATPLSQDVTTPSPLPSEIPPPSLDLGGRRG

With `CN(C)CCNc1ncnc2c1sc1nc(N3CCCC3)c3c(c12)CC(C)(C)OC3`, the inhibition (as a rule, the change of the read-out against control, counted positive when it falls) was 99.7% in the test with PEG-3 [1] and 102% with PEG-3 [2].
For `O=C(NC(c1ccc(F)cc1)c1ccc2ccccc2n1)C1CCN(Cc2cccc(C(F)(F)F)c2)CC1` (stereo not drawn) the same measures were 91.2% and 94.1%.
For the compound `COc1cc2ccccc2cc1C(=O)N(CCN(C)C)c1nc2c(OC)ccc(OC)c2s1`, the inhibition amounted to 98.2% with PEG-3 [1] and 101% with PEG-3 [2].
For the compound `Cc1ccc2sc(N(CCCN(C)C)C(=O)c3ccc(S(=O)(=O)N(C)C4CCCCC4)cc3)nc2c1C`, the inhibition with PEG-3 [1] and with PEG-3 [2] was 102% in each case.
Turning to `Cc1nc(-c2ccc(F)cc2)c(CC(=O)N(C)CC(=O)Nc2ccc(Cl)c(C(F)(F)F)c2)s1`, the inhibition worked out at 99.8% with PEG-3 [1] and 102% with PEG-3 [2].
On to `Cc1ccc2[nH]c(=O)c(C3C(C#N)=C(N)Oc4c3ccc3cccnc43)cc2c1` (stereo not drawn), for which the inhibition stood at 99.2% with PEG-3 [1] and 98.6% with PEG-3 [2].
The matching figures for `CC1(C)CC(NCCN2CCN(C3=CC(=C(C#N)C#N)CC(C)(C)C3)CC2)=CC(=C(C#N)C#N)C1`: 19.6% and 44%.
The matching figures for `CC(=O)NC(c1ccc(C)cc1)c1cc(Cl)c2cccnc2c1O` (stereo not drawn): 88.1% and 89.7%.
With `CCOc1ccc(Nc2c3ccccc3nc3ccccc23)cc1`, the inhibition in the test with PEG-3 [1] stood at 97.9%; with PEG-3 [2] it was 101%.
For `Cn1nnnc1Sc1ncnc2scc(-c3ccc4c(c3)OCO4)c12` the same measures were 102% and 97.4%.
The matching figures for `Cc1cc(Cl)n2ncc(-c3ccccc3)c2n1`: 102% and 102%.
For `CC(NNC(=S)N1CCN(c2ccccn2)CC1)c1nccc2ccccc12` (stereo not drawn), the inhibition with PEG-3 [1] came out at 98.7%; with PEG-3 [2] it was 99.9%.
Take `O=S(=O)(Nc1cccc2ncccc12)c1cccs1`: the inhibition stood at 94.5% with PEG-3 [1] and 96.5% with PEG-3 [2].
On to `CC(C)n1nc(C(=O)Oc2cc(Cl)ccc2Cl)c2ccccc2c1=O`, for which the inhibition with PEG-3 [1] is 98.6%; in the test with PEG-3 [2], 97.5%.
Consider `O=C(C=Cc1ccccn1)c1ccccc1`, for which the inhibition with PEG-3 [1] and with PEG-3 [2] was 101% in each case.
As to `Cn1nnnc1Sc1ncnc2scc(-c3ccsc3)c12`, the inhibition with PEG-3 [1] and with PEG-3 [2] was 102% in each case.
As for `Cc1cc(C)nc(NC(=O)c2c(F)c(F)c(F)c(C(=O)Nc3cc(C)cc(C)n3)c2F)c1`, the inhibition in the test with PEG-3 [1] is 96.5%; with PEG-3 [2] it was 98.3%.
As for `CCOC(=O)c1ccc2ncc(C(=O)OCC)c(NCCN(C)C)c2c1`, the inhibition with PEG-3 [1] turned out to be 73%; with PEG-3 [2] it was 77.3%.
For `Cc1ccc(S(=O)(=O)CCSC(=N)N)cc1`, the inhibition with PEG-3 [1] is 101%; with PEG-3 [2], 93.6%.
For `O=C(C[C@H]1C[C@H](C(=O)N2CCCCC2)[C@@]2(CCc3ccccc3)c3[nH]c4ccc(Cl)cc4c3CCN2C1=O)NCCc1ccccn1` the same measures were 94% and 93.1%.
For `COc1ccccc1NC(=O)Nc1nc(C(N)CCc2ccccc2)cs1` (stereo not drawn) the same measures were 95.9% and 102%.
The matching figures for `COc1ccc(-n2cc(CNC3CCN(C)CC3)c(-c3cccc(F)c3)n2)cc1`: 100% and 101%.
With `CC(=O)NC(c1ccccc1)c1cc(Cl)c2cccnc2c1O` (stereo not drawn), the inhibition with PEG-3 [1] came out at 96.6%; in the test with PEG-3 [2], 99.7%.
The matching figures for `O=C(CN1CCCC1)Nc1ccc(-c2nc3cc(NC(=O)CN4CCCC4)ccc3o2)cc1`: 98.9% and 102%.
Turning to `Cc1cc(Br)ccc1NC(=O)CN1C(=O)C2C3CC(c4ccccc4)C(C3)C2C1=O` (stereo not drawn), the inhibition in the test with PEG-3 [1] was 99.9%; in the test with PEG-3 [2], 92.1%.
The matching figures for `O=S(=O)(/N=C(/Sc1ccccc1)c1ccccc1)c1ccccc1`: 102% and 101%.
Turning to `COc1ccc2c(c1)[nH]c1c(=O)n(/N=C/C3C(C)C=C(C)CC3C)c(=O)[nH]c12` (stereo not drawn), the inhibition is -108% with PEG-3 [1] and -83.6% with PEG-3 [2].
The matching figures for `O=C(Cc1csc(Nc2nc(=S)[nH]c3ccccc23)n1)NCc1ccccc1Cl`: -6.11% and -45.6%.
For `O=C(CCCN1C(=O)/C(=C/c2cccc(Br)c2)SC1=S)Nc1cccnc1` the same measures were 101% and 96.5%.
Turning to `COc1cccc(/C=C2/Sc3ccc(C(=O)NCCCN4CCCC4)cc3NC2=O)c1`, the results for the inhibition in the test with PEG-3 [1] and in the test with PEG-3 [2] were 102% and 99%, respectively.
The matching figures for `COc1ccc(CC(=O)N(Cc2ccccc2)c2ccccc2)cc1S(=O)(=O)N1CCOCC1`: 82.4% and 91.1%.
With `CN(C)CCCN1c2ccccc2Sc2ccc3ccccc3c21`, the inhibition amounted to 94.6% with PEG-3 [1] and 98.6% with PEG-3 [2].
For `COc1ccccc1CNC(=O)c1c(N)n(CCCN2CCOCC2)c2nc3ccccc3nc12` the same measures were 99.1% and 99%.
For the compound `O=C(CCCN1C(=O)/C(=C/c2ccccc2Cl)SC1=S)NNC(=O)c1ccccc1Cl`, the figures for the inhibition with PEG-3 [1] and with PEG-3 [2] were 100% and 101%, respectively.
For `CC(NC(=O)c1ccc([N+](=O)[O-])o1)C12CC3CC(CC(C3)C1)C2` (stereo not drawn) the same measures were 99.4% and 98.5%.
For `O=C(Nc1cccc(S(=O)(=O)N2CCOCC2)c1)c1ccc2c(=O)n3c(nc2c1)CCCCC3` the same measures were 96.5% and 98%.
Take `O=C(Nc1ccccc1)c1nc[nH]c1C(=O)NCCCCNC(=O)c1[nH]cnc1C(=O)Nc1ccccc1`: the inhibition with PEG-3 [1] came to 22.3%; with PEG-3 [2] it was 59.3%.
With `Cc1ccc(S(=O)(=O)N(C)C)cc1NC(=O)c1cncc(Br)c1`, the inhibition with PEG-3 [1] was 82.4%; in the test with PEG-3 [2], 83.7%.
Consider `COc1cccc(/C=N/NC(=O)c2c(-c3ccccc3)noc2C)c1O`, for which the inhibition in the test with PEG-3 [1] was determined as 33.5%; with PEG-3 [2] it was 54.6%.
